# Sfp PPTase inh – qHTS Assay for Inhibitors of Bacillus subtilis Sfp phosphopantetheinyl transferase (PPTase). Potency, µM, inactives show largest response in the series, negative = inhibition, usual class: inhibitors. AID 1490, 2009. 3.5% of 310,000 active. Biochemical Sfp PPTase activity, qHTS;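 also: the enzyme is Sfp with the accession as filed and its product quenches rhodamine fluorescence; potency is read from the fitted curve at half-maximal effect; 0% = enzyme reaction without inhibitor and -100% = no enzyme wells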
#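 Step 1, compound plus 15 nM Sfp-PPTase, 15 min, room temperature. Step 2, add rhodamine-CoA (5 uM) and BHQ-2-YbbR (12.5 uM). Step 3, read 525/598 nm fluorescence at 0 and 30 min.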
# Coupling enz – qHTS Assay for Inhibitors of Fructose-1,6-bisphosphate Aldolase from Giardia Lamblia: Coupling assay counterscreen; coupling enzyme system counterscreen, AmpLite Red fluorescence; activity change, negative = inhibition, % at 58.2 µM, hits read low; 0.67% of 290,000 active; AID 2472, 2010; in the data active = activity change below about -30%
#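 Fluorescence at 525 nm excitation and 598 nm emission measured inhibition of the coupled detection system without aldolase. Compounds (at 57.5 uM final) were preincubated 10 min at room temperature with coupling enzyme reagent before a 20 min substrate/AmpLite Red step.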
# ELG1 repair inh – qHTS screen for small molecules that inhibit ELG1-dependent DNA repair in human embryonic kidney (HEK293T) cells expressing luciferase-tagged ELG1; HEK293T ELG1-luciferase reporter, luminescence, 16 h; DNA damage induced by 5-fluorouridine; Potency, µM (series often up to 46.1 µM), inactives show at the highest dose activity change, negative = inhibition, actives largely listed as inhibitors; 2.3% of 330,000 active; AID 504467, 2011; also: potency is read from the fitted curve at half-maximal effect; nearly all actives have a fitted effect of over 55% in size
#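 HEK293T cells expressing luciferase-tagged ELG1 (2,000/well) received 5-Fluorouridine plus compound or DMSO for 16 hr at 37 °C. Luciferase was read by ONE-Glo luminescence after 30 min at room temperature.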
# Giardia kill – Small Molecules that selectively kill Giardia lamblia: qHTS | Giardia lamblia trophozoite viability | activity change, % at 7.66 µM, hits read low | 0.15% of 340,000 active | AID 540267, 2011; in the data active = activity change below about -80%; inconclusive = between about -30% and that limit;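 also: parasites exposed to compound for two days anaerobically before the ATP read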
#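 Giardia lamblia trophozoites (100 cells/well) were incubated with compounds for 48 h at 37 deg C under anaerobic conditions. Viability was read as ATP content by one-step luminescence after 15-30 min at room temperature.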
# The depositor's hits bear a star; u = inconclusive; x = no result shown; ! = not confirmed by another sample. Shown are actives, neighbours in structure and some others; about 5.5% of the full set was active somewhere. Unless noted, calls follow the shape of the dose curve; as a rule, active = well fitted curve in the direction sought with a large enough effect; inconclusive = small, poorly fitted or top-dose-only effect, or another doubt; inactive = no such curve, though single readings can be large; an effect the other way counts as inactive or inconclusive. Unless noted, % is scaled to controls: 0 for no effect and ±100 for the full control effect.
SMILES,Sfp PPTase inh,Coupling enz,ELG1 repair inh,Giardia kill
C/C(=N\Nc1nc(-c2ccccc2)cs1)c1cccs1,56µM*,1,u,-9
O=C(CNC(=O)c1ccncc1)N/N=C/c1ccccn1,56µM*,-2,18%,0
C[C@@]12C=CC(=O)C=C1CCC1C3CC(O)[C@@](O)(C(=O)CO)[C@]3(C)CC(O)[C@]12F (stereo not given in full),25%,0,x,x
O=C(O)CC1S/C(=N/N=C/c2ccc(-c3ccccc3[N+](=O)[O-])o2)NC1=O (stereo not given),22µM*,-29,2%,-3
O=C1CC(N2CCN(C3CC(=O)N(CCc4ccccc4)C3=O)CC2)C(=O)N1CCc1ccccc1 (stereo not given),15%,5,u,-7
O=[N+]([O-])c1ccc(/C=N/N/C(=N/c2ccccn2)c2ccccn2)cc1,45µM*,1,u,-9
COc1ccc(O[C@H]2C=C[C@@H](c3ccccc3)O[C@H]2CO/N=C2/[C@H]3O[C@@H]3[C@@H](O)[C@H]3[C@H]2CCn2c(=O)n(-c4ccccc4)c(=O)n23)cc1,12%,0,x,x
COc1cc(-c2nc(-c3cccc(C)c3)no2)cc(OC)c1OC,u,-4,18µM*,11
Cc1ccc(CSCC2Nc3ccc(C(=O)N4CCN(c5cccc(C)c5)C(C)C4)cc3NC2=O)cc1 (stereo not given),50µM*,-1,3%,x
CCCCN1C(=O)c2ccc(C(=O)NCc3ccco3)cc2C1=O,-4%,x,-8%,u
O=C(CSc1nn(-c2ccccc2)c(=S)s1)Nn1cnnc1,11%,6,5%,-23
O=C(Nc1ccc(F)cc1)N1CCC(c2nc3c(nnn3Cc3cccc(Cl)c3)c(=O)[nH]2)CC1,-7%,4,0%,3
COc1cc(NC(=O)c2cc(-c3ccc4c(c3)OCO4)on2)cc(OC)c1OC,11%,0,-4%,13
CCN1CCc2c(sc(NC(=S)NC(=O)c3ccco3)c2C(N)=O)C1,22µM*,-11,u,-9
CC(N=Cc1ccccc1O)c1ccccc1 (stereo not given),10%,0,10%,-13
Cc1ccc2nc(NC(=S)NC(=O)c3ccco3)sc2c1,u,-1,u,u
CCOC(=O)c1ccc(NC(=O)COc2cc3oc(=O)c(CC(C)O)c(C)c3cc2Cl)cc1 (stereo not given),4%,0,2%,23
Nc1ccc(C(=O)N/N=C2\CCCc3c2[nH]c2ccccc32)cc1,-4%,-2,17%,7
COc1ccccc1C(=O)N/C(=C\c1cn(S(=O)(=O)N(C)C)c2ccccc12)C(=O)N1CCCC1,-4%,4,u,-12
CC1(OC(=O)C2CCCC2)C(=O)C=C2C=C(c3ccsc3)N(c3ccc(CO)cc3)C=C2C1=O (stereo not given),6%,-1,x,x
COCCN=C1Sc2nc3ccc(C)cc3cc2CN1Cc1ccco1,45µM*,-3,u,-12
CCOc1cc(N2CCOCC2)c(OCC)cc1NC(=O)COc1cccc(CC)c1,x,x,23µM*,-8
COc1ccc(/C=N/Nc2nnc(-c3ccccc3)c(=O)[nH]2)cc1,11%,2,u,14
O=C(CNc1ccccc1Cl)Nc1cc(S(=O)(=O)N2CCOCC2)ccc1Cl,x,x,u,-13
CCCCOC(=O)NS(=O)(=O)c1sc(CC(C)C)cc1-c1ccc(Cn2c(CC)nc3c(C)cc(C)nc32)cc1,x,x,13µM*,x
SMILES,Sfp PPTase inh,Coupling enz,ELG1 repair inh,Giardia kill
CNS(=O)(=O)c1ccc2c(c1)C(=O)c1cc(S(=O)(=O)NC)ccc1CC2,x,x,11%,18
CN(C(=S)NC(=O)Cc1ccccc1)c1ccccc1,18µM*,2,2%,17
CCOC(=O)N1CCN(C(=O)c2cn(CC(C)C)c(=O)c3c2c2ccccc2n3C)CC1,6%,0,18µM*,6
CCCCc1ccc(NC(=O)N2CCNC(=O)C2CC(=O)Nc2ccsc2C(=O)OC)cc1 (stereo not given),-25%,-1,23µM*,13
COc1ccc(OC)c(CNC(=O)C2CCC(=O)N(CCCN3CCCC3=O)C2)c1 (stereo not given),11%,x,11%,50
COC(=O)NC(c1ccc2c(c1)OCO2)C(C(=O)OC)C(=O)OC (stereo not given),14%,2,x,x
Cc1ccccc1C(=O)Oc1ccc(Cl)cc1C(=S)N1CCOCC1,-1%,x,u,6
CCOc1ccc(CN2CCC(n3nccc3NC(=O)c3ccccc3OC)CC2)cc1,10%,0,15%,44
O=C(NP(=O)(N1CCOCC1)N1CCOCC1)C1=C(N2CCOCC2)/C(=C\c2ccccc2)CC1,0%,-1,8%,16
COc1cccc(-c2cc(C(=O)Nc3ccc([N+](=O)[O-])cn3)c3ccccc3n2)c1,-5%,-2,13µM*,-7
CC[C@]12c3[nH]c4cc(CCC(=O)N(C)C)ccc4c3CCN1C(=O)[C@@H](CC(=O)NCCc1ccccn1)C[C@@H]2C(=O)N1CCN(C(=O)C2CC2)CC1,x,x,15%,6
CN1CCN(c2ncc3nc(-c4ccc(Cl)cc4)c(=O)n(C)c3n2)CC1,-5%,2,x,x
COCCN1CCN(c2cc(-c3ccccc3)nc3cc(-c4cccc(F)c4)nn23)CC1,u,-6,15µM*,-11
COc1ccc(-c2nn(-c3ccccc3)cc2/C=N/NC(=S)NC(C)C)cc1OC,11%,-2,12µM*,-11
NC(=O)c1oc2ccccc2c1NC(=O)c1ccc([N+](=O)[O-])o1,11%,-3,u,-88*
COc1cccc(CN2CC34CCC(CC3S2(=O)=O)O4)c1 (stereo not given),1%,5,x,13
Cc1ccc(S(=O)(=O)Oc2ccc(/C=N/N=C3/NC(=O)C(CC(=O)O)S3)cc2)cc1 (stereo not given),21%,10,6%,0
CC(C)Sc1nnc2c3ccccc3n(C)c2n1,x,x,x,18
N#Cc1c(/N=C/c2ccco2)oc(-c2ccccc2)c1-c1ccccc1,-3%,-4,2%,2
COc1ccc(NC(=O)N(Cc2cc3cc(OC)ccc3[nH]c2=O)CC2CCCO2)cc1 (stereo not given),u,-4,10µM*,-5
O=C(O)c1cc(Cl)c(Cl)cc1C(=O)N1CCCC1,6%,2,1%,-91*
CCC(C)C(N)C(=O)N1CCCC1C(=O)NC(C(=O)O)C(C)CC (stereo not given),x,x,x,-15
Cc1cc(N2CCN(C)CC2)nc2ccc(NC(=S)N3CCN(c4ccc(Cl)cc4)CC3)cc12,45µM*,-28,-13%,u
S=c1[nH]nc(Cc2ccc(Br)cc2)n1/N=C/c1ccc(Cl)cc1,14µM*,1,-4%,5
S=c1nc[nH]c2c1cnn2-c1ccccc1,18µM*,-1,u,11
Cc1ccc(C(=O)NC2CCN(S(=O)(=O)c3ccc(C)cc3)CC2)cc1,11%,1,10%,-5
CN1CCc2nc(SCC(=O)Nc3ccc(OC(F)(F)F)cc3)c(C#N)c(-c3cccs3)c2C1,50µM*,-51*,u,-1
CCOC(=O)CSC1=C(C#N)C(c2ccccc2OC)CC(=O)N1 (stereo not given),16%,1,-15%,10
CC(C)(C)NC(=O)NC(=O)CN1CCc2ccccc21,-8%,-39*,9%,19

# Bioassay records deposited in PubChem by National Center for Advancing Translational Sciences (NCATS).
